Laboratory results reported in PubChem BioAssay (NCI).
“And” between values parts separate entries of the source, which are not always exact repeats. Equal values may be shown once. About 79,000 compounds went through this panel and 15% of them were active in at least one assay; those are over-represented in the sample as a whole. Where a structure was tested more than once in an assay, its records may differ in their call. The source made the active and inactive calls. Rule as the data show it: active = growth inhibition above about 70%; inactive = the rest.

How the values were obtained:
[1] = NCI Yeast Anticancer Drug Screen. Data for the rad52 strain (AID 147);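 also: 0% = growth of vehicle-treated control cultures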; conditions: S. cerevisiae rad52 mutant growth inhibition, stronger effect = higher value
In short: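 Genetically altered yeast (DNA damage repair defect) treated with compound; inhibition calculated relative to vehicle.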

[2] = NCI Yeast Anticancer Drug Screen. Data for the wt1 strain (AID 149);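 also: 0% = growth of vehicle-treated wt1 cultures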; conditions: S. cerevisiae wt1 strain (SPY 50644) growth inhibition, stronger effect = higher value
In short: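 Compounds are added to wt1 yeast cultures. Growth is then measured. Inhibition is expressed relative to vehicle-treated controls.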

[3] = NCI Yeast Anticancer Drug Screen. Data for the rad50EPP+ strain (AID 151);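 also: 0% = growth of vehicle-treated control cultures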; conditions: S. cerevisiae rad50 mutant strain, stronger effect = higher value
In short: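 Strain rad50EPP+; compound exposure; % growth inhibition vs vehicle.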

[4] = NCI Yeast Anticancer Drug Screen. Data for the mgt1 strain (AID 153); conditions: S. cerevisiae mgt1 mutant growth inhibition, stronger effect = higher value
In short: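 Read-out: yeast growth inhibition vs vehicle control. Strain mgt1, drawn from a panel altered in DNA damage repair or cell cycle control.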

[5] = NCI Yeast Anticancer Drug Screen. Data for the rad50 strain (AID 155);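 also: 0% = growth of vehicle-only cultures of the same strain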; conditions: S. cerevisiae rad50 strain growth inhibition, stronger effect = higher value
In short: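 Inhibition values express reduced yeast growth in compound-treated cultures relative to vehicle-treated controls.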

[6] = NCI Yeast Anticancer Drug Screen. Data for the mec2-1 strain (AID 157); conditions: S. cerevisiae mec2-1 strain, stronger effect = higher value
In short: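 Cells of the genetically defined mec2-1 yeast strain are incubated with test compound. Inhibition of growth is calculated against vehicle-treated controls.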

[7] = NCI Yeast Anticancer Drug Screen. Data for the rad14 strain (AID 159);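 also: 0% = growth of vehicle-treated control cultures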; conditions: S. cerevisiae rad14 strain growth inhibition, stronger effect = higher value
In short: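 A mutant yeast strain defective in DNA damage repair is treated with compound; inhibition of its growth is scored against untreated, vehicle-exposed cultures.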

[8] = NCI Yeast Anticancer Drug Screen. Data for the CLN2oe strain (AID 163);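 also: 0% = growth of vehicle-only control cultures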; conditions: S. cerevisiae CLN2oe strain, stronger effect = higher value
In short: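 Strain altered in cell-cycle control, incubated with compound; growth compared to solvent-treated controls.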

[9] = NCI Yeast Anticancer Drug Screen. Data for the cln2 rad14 strain (AID 165);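 also: 0% = growth equal to vehicle treated cultures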; conditions: S. cerevisiae cln2 rad14 strain, stronger effect = higher value
In short: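 The screen exposed genetically defined yeast (cln2 rad14) to test compounds and scored growth inhibition relative to vehicle-treated controls.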

[10] = NCI Yeast Anticancer Drug Screen. Data for the bub3 strain (AID 167); conditions: S. cerevisiae bub3 mutant strain, stronger effect = higher value
In short: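 Steps: expose the mutant yeast strain to compound; grow alongside vehicle-treated cultures; measure growth; express inhibition against the vehicle cultures.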

[11] = NCI Yeast Anticancer Drug Screen. Data for the wt2 strain (AID 169);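 also: 0% = growth of vehicle-treated yeast cultures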; conditions: S. cerevisiae wt2 strain growth inhibition, stronger effect = higher value
In short: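 Steps: yeast strain treated with compound; growth recorded; inhibition calculated relative to cultures given vehicle alone.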

[12] = NCI Yeast Anticancer Drug Screen. Data for the mlh1 strain (AID 171);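 also: 0% = growth of vehicle-treated control cultures of the same strain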; conditions: S. cerevisiae mlh1 strain growth inhibition, stronger effect = higher value
In short: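 Yeast screen: mutant strain plus compound, growth scored against vehicle control wells.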

[13] = NCI Yeast Anticancer Drug Screen. Data for the sgs1 strain (AID 173);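 also: 0% = growth of vehicle-only control cultures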; conditions: S. cerevisiae sgs1 mutant, stronger effect = higher value
In short: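 Inhibition of yeast growth served as the measure. The mutant strain was treated with each compound, and growth was normalised to cultures receiving vehicle alone.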

[14] = NCI Yeast Anticancer Drug Screen. Data for the mlh1 rad18 strain (AID 175); conditions: S. cerevisiae mlh1 rad18 strain growth inhibition, stronger effect = higher value
In short: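 Compound-treated yeast growth, normalised to vehicle controls. Strain bears defined DNA repair mutations.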

[15] = NCI Yeast Anticancer Drug Screen. Data for the rad18 strain (AID 177); conditions: S. cerevisiae rad18 mutant growth inhibition, stronger effect = higher value
In short: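 Inhibition values reflect reduced yeast growth compared with vehicle-treated controls, using a strain engineered with a DNA damage repair defect.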

[16] = NCI Yeast Anticancer Drug Screen. Data for the sgs1 mgt1 strain (AID 161);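 also: 0% = growth of cultures given vehicle only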; conditions: S. cerevisiae sgs1 mgt1 strain, stronger effect = higher value
In short: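 Test agents were incubated with a DNA-repair-mutant yeast strain. Growth was then read and compared against vehicle-treated controls.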

[17] = at 5.0 µM (retest, dose inferred, filed as 0.5)
[18] = at 50.0 µM (retest, dose inferred, filed as 5.0)

Measured: growth inhibition

O=C(O)C1C2C=CC(C2)C1c1ccccc1 (stereo not drawn)
30.1% (inactive) and 95.9% (active): [10]; at 50.0 µM
inactive: [1]; at 1.2 µM -1% | [1]; at 3.7 µM 0% | [1]; at 11.0 µM -2% | [1]; at 33.0 µM -3% | [1]; at 100.0 µM 5% | [2]; at 1.2 µM -3% | [2]; at 3.7 µM -1% | [2]; at 11.0 µM -3% | [2]; at 33.0 µM -9% | [2]; at 100.0 µM 1% | [3]; at 1.2 µM -6% | [3]; at 3.7 µM -8% | [3]; at 11.0 µM -6% | [3]; at 33.0 µM -5% | [3]; at 100.0 µM 0% | [4]; at 1.2 µM -1% | [4]; at 3.7 µM -1% | [4]; at 11.0 µM -4% | [4]; at 33.0 µM -5% | [4]; at 100.0 µM 2% | [5]; at 1.2 µM -1% | [5]; at 3.7 µM 26% | [5]; [17] -1% | [5]; at 11.0 µM 1% | [5]; at 33.0 µM 0% | [5]; [18] 4% | [5]; at 50.0 µM 10.9% and 4.35% | [5]; at 100.0 µM 17% | [6]; at 1.2 µM 0% | [6]; at 3.7 µM 0% | [6]; [17] -1% | [6]; at 11.0 µM 0% | [6]; at 33.0 µM -1% | [6]; [18] 3% | [6]; at 50.0 µM 1.4% and 9.7% | [6]; at 100.0 µM 9% | [7]; at 1.2 µM -5% | [7]; at 3.7 µM -7% | [7]; at 11.0 µM -10% | [7]; at 33.0 µM -11% | [7]; at 100.0 µM -4% | [8]; at 1.2 µM -4% | [8]; at 3.7 µM -10% | [8]; at 11.0 µM -4% | [8]; at 33.0 µM -6% | [8]; at 100.0 µM 5% | [9]; [17] -5% | [9]; [18] -5% | [9]; at 50.0 µM -0.2% and 0.6% | [10]; at 1.2 µM 6% | [10]; at 3.7 µM 20% | [10]; [17] 34% | [10]; at 11.0 µM 45% | [11]; at 1.2 µM -2% | [11]; at 3.7 µM 5% | [11]; at 11.0 µM -4% | [11]; at 33.0 µM -3% | [11]; at 100.0 µM 8% | [12]; at 1.2 µM -1% | [12]; at 3.7 µM 0% | [12]; at 11.0 µM 1% | [12]; at 33.0 µM 0% | [12]; at 100.0 µM 11% | [13]; at 1.2 µM -5% | [13]; at 3.7 µM -5% | [13]; at 11.0 µM -5% | [13]; at 33.0 µM 6% | [13]; at 100.0 µM 40% | [14]; [17] -3% | [14]; [18] 5% | [14]; at 50.0 µM 10.6% and 6.5% | [15]; at 1.2 µM -1% | [15]; at 3.7 µM -3% | [15]; at 11.0 µM -2% | [15]; at 33.0 µM 10% | [15]; at 100.0 µM 60%
active: [10]; at 33.0 µM 73% | [10]; [18] 93% | [10]; at 100.0 µM 85%

COC(=O)C1=C(C(=O)OC)C2OC1c1cc3ccccc3cc12
inactive: [1]; at 1.2 µM 21% | [1]; at 3.7 µM 33% | [2]; at 1.2 µM 7% | [2]; at 3.7 µM 14% | [2]; at 11.0 µM 37% | [3]; at 1.2 µM 34% | [3]; at 3.7 µM 57% | [4]; at 1.2 µM 27% | [4]; at 3.7 µM 44% | [5]; at 1.2 µM 18% | [5]; at 3.7 µM 37% | [6]; at 1.2 µM 59% | [6]; at 3.7 µM 58% | [6]; [17] 58% | [7]; at 1.2 µM 18% | [7]; at 3.7 µM 24% | [7]; at 11.0 µM 66% | [8]; at 1.2 µM 45% | [8]; at 3.7 µM 50% | [9]; [17] 16% | [10]; [17] 64% | [12]; at 1.2 µM 19% | [12]; at 3.7 µM 35% | [13]; at 1.2 µM 24% | [13]; at 3.7 µM 45% | [15]; at 1.2 µM 50% | [15]; at 3.7 µM 60%
active: [1]; at 11.0 µM 79% | [1]; at 33.0 µM 97% | [1]; at 100.0 µM 98% | [2]; at 33.0 µM 97% | [2]; at 100.0 µM 99% | [3]; at 11.0 µM 79% | [3]; at 33.0 µM 93% | [3]; at 100.0 µM 96% | [4]; at 11.0 µM 93% | [4]; at 33.0 µM 99% | [4]; at 100.0 µM 99% | [5]; [17] 76% | [5]; at 11.0 µM 76% | [5]; at 33.0 µM 97% | [5]; [18] 100% | [5]; at 50.0 µM 99.6% | [5]; at 100.0 µM 98% | [6]; at 11.0 µM 86% | [6]; at 33.0 µM 99% | [6]; [18] 100% | [6]; at 50.0 µM 99.6% | [6]; at 100.0 µM 99% | [7]; at 33.0 µM 99% | [7]; at 100.0 µM 99% | [16]; [17] 92% | [16]; [18] 100% | [16]; at 50.0 µM 99.7% | [8]; at 11.0 µM 80% | [8]; at 33.0 µM 97% | [8]; at 100.0 µM 99% | [9]; [18] 99% | [9]; at 50.0 µM 99.4% | [10]; at 1.2 µM 75% | [10]; at 3.7 µM 87% | [10]; at 11.0 µM 89% | [10]; at 33.0 µM 99% | [10]; [18] 99% | [10]; at 50.0 µM 99.4% | [10]; at 100.0 µM 99% | [12]; at 11.0 µM 85% | [12]; at 33.0 µM 99% | [12]; at 100.0 µM 99% | [13]; at 11.0 µM 89% | [13]; at 33.0 µM 99% | [13]; at 100.0 µM 99% | [14]; [17] 96% | [14]; [18] 99% | [14]; at 50.0 µM 99.5% | [15]; at 11.0 µM 92% | [15]; at 33.0 µM 98% | [15]; at 100.0 µM 99%
